Rab7 wt GTP bind: alters GTP binding to wildtype dog Rab7; GST-Rab7 beads, fluorescent GTP binding, flow cytometry; actives lie on both sides; untreated = 100%, excess cold GTP = 0%; GTP binding activity (percent of control), % at 10 µM; hit rate 0.055% among 190,000; AID 758;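 active = fluorescent GTP binding to Rab7 beads changed by at least 20 points from the 100% baseline, either direction, mostly lower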;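 also: median green fluorescence of bound Bodipy-FL-GTP per Rab7 bead population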
Rac1 mut GTP: modulators of GTP binding to human Rac1 activated mutant; hit rate 0.11% among 190,000; GST-Rac1 activated beads, fluorescent GTP binding, flow cytometry; actives lie on both sides; 100% means binding = to untreated wells; percent activity (GTP binding), % at 10 µM; AID 764; P63000;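 active = GTP binding at least 20 percentage points away from the 100% baseline, in either direction, so actives lie on both sides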
HRas wt GTP: modulators of GTP binding to human HRas wildtype; P01112; GST-Ras wt beads, Bodipy-FL-GTP binding, flow cytometry; actives lie on both sides; GTP binding activity, % at 10 µM; hit rate 0.14% among 190,000; AID 759;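 active = GTP binding activity at least 20% away from the 100% baseline, either lowered as inhibitor or raised as activator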
Target sequence (P01112 whole entry, looked up): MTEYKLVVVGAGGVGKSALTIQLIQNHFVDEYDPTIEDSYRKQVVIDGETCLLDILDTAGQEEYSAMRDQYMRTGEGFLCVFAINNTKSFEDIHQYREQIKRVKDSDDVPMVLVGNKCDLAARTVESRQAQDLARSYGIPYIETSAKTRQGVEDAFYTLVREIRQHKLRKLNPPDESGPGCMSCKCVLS
Rac1 wt GTP bind: human Rac1 wildtype GTP binding, inhibitors and activators; GTP binding activity (% of control), % at 10 µM; AID 757; hit rate 0.27% among 190,000; P63000; GST-Rac1 beads, fluorescent GTP binding, flow cytometry; actives lie on both sides; 0 = cold GTP competed, 100 = untreated;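 active = GTP binding activity at least 20 points away from the 100% control level, either lower or higher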
Rab2A wt mod: changes GTP binding to wildtype dog Rab2A, up or down. hit rate 0.19% among 190,000. GTP binding activity, % at 10 µM. GST-Rab2 wt beads, Bodipy-GTP binding, flow cytometry. P61105;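 active = GTP binding activity at least 20 points away from 100%, either lowered or raised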
Cdc42 wt GTP: modulators (inhibitors or activators) of GTP binding to human Cdc42 wildtype. hit rate 0.2% among 190,000. percent activity (GTP binding), % at 10 µM. GST-Cdc42 beads, Bodipy-GTP binding, flow cytometry; actives lie on both sides;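 active = percent activity GTP binding at least 20 points away from the 100% baseline, either down as inhibitor or up as activator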;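 also: median bead fluorescence of bound Bodipy-FL-GTP at 100 nM; below 100% means less GTP binding so inhibitor and above means activator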
Target sequence (P60953 whole entry, looked up): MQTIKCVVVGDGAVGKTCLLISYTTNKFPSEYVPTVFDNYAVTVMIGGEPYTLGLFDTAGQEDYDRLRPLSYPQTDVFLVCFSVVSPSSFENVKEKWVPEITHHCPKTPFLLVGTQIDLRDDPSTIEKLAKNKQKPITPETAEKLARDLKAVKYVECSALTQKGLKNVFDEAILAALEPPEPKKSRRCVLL
Numbers stand for hits; – = inactive; ? = inconclusive; [ ] = dose if it differs, or a comment. Most compounds without a hit are left out; they make up all but 0.37% or so of the library.

SMILES	Rab7 wt GTP bind	Rac1 mut GTP	HRas wt GTP	Rac1 wt GTP bind	Rab2A wt mod	Cdc42 wt GTP
Clc1ccc(Cn2ncc3c(N4CCOCC4)ncnc32)cc1	–	–	–	–	59	–
CCOc1cccc(Nc2cc3n(c(=O)n2)CCc2cc(OC)c(OC)cc2-3)c1	–	–	–	78	–	–
CCCCNC(=O)C(Sc1ccccc1)c1ccccc1 (stereo not given)	–	–	–	–	–	–
CCCN(CC1CC1)C(=S)Nc1ccc(Oc2ccccc2)cc1	–	–	–	–	–	79
O=C(O)c1cc(-c2ccc(/C=C3\NC(=O)N(c4ccc(Cl)cc4)C3=O)o2)ccc1Cl	–	77.0	–	74.0	–	74.0
COc1cccc(/C=N/Nc2nn3cnnc3c3ccccc23)c1O	77.0	70.0	59.0	70.0	60.0	58.0
Nc1c(C(=O)C2CC2)sc2nc(-c3cccs3)cc(C(F)(F)F)c12	–	–	–	120[activator]	–	–
COc1ccc2nc(NNC(=O)c3cc(=O)c4ccccc4o3)sc2c1	–	–	–	–	–	–
Cc1ccc(-n2[nH]c(C)c(C=Nc3ccc(Br)cn3)c2=O)cc1	–	–	–	–	–	–
CCOc1ccc(CCNc2ccc3nnc(-c4ccccc4)n3n2)cc1OCC	–	–	74.0	76.0	76.0	79.0
C/C(=N\NC(=O)CCc1ccc(S(=O)(=O)N2CCOCC2)cc1)c1ccc(Br)cc1	–	–	–	–	–	–
COc1cc2[nH]c(=S)n(CC3CCCO3)c(=O)c2cc1OC (stereo not given)	–	–	–	–	–	–
C=CCn1c(O)c(N=NC(=O)c2ccccc2NS(=O)(=O)c2cccs2)c2ccccc21	–	–	–	–	–	–
NC(=S)N=Nc1c(O)[nH]c2ccc(F)cc12	–	–	76	76	74	–
Cn1nnc(NC(=S)NC(=O)c2ccc(-c3ccc(Br)cc3)o2)n1	–	–	–	76	–	–
CC(NC(=O)NC12CC3CC(CC(C3)C1)C2)C1CCCO1 (stereo not given)	–	–	–	–	–	–
CCC(OC(=O)c1cc2sccc2n1C)C(=O)NCc1ccco1 (stereo not given)	22.0	37.0	44.0	37.0	36.0	40.0
COc1cc(CC(=O)OCC(=O)Nc2cccc([N+](=O)[O-])c2)cc(OC)c1OC	–	–	–	–	–	–
O=C(CCOc1ccccc1)Nc1nnc(-c2ccc3c(c2)OCCO3)o1	–	–	–	–	–	–
CCOC(=O)CSc1ccc2nnc(-c3cccs3)n2n1	–	–	–	–	–	–
Cc1cccc2sc(NNC(=O)c3cc(=O)c4ccccc4o3)nc12	–	74	–	–	–	77
O=C(OCc1ccccc1)c1cccnc1Cl	–	–	–	–	–	–
Clc1ccc(CNc2ccc3nnc(-c4ccccc4)n3n2)cc1	–	–	–	–	–	–
Cc1nnc(NC(=O)CSc2ccc3nnc(-c4ccccn4)n3n2)s1	–	–	–	–	–	–
COC(=O)c1nnn(-c2ccsc2C(=O)OC)c1C(=O)OC	–	–	–	–	–	–
SMILES	Rab7 wt GTP bind	Rac1 mut GTP	HRas wt GTP	Rac1 wt GTP bind	Rab2A wt mod	Cdc42 wt GTP
Cc1noc(C)c1CS(=O)(=O)c1ccc([N+](=O)[O-])cc1	–	–	–	–	–	–
COc1cccc(NC(=O)CSc2nc3c([nH]c4ccccc43)c(=O)n2C)c1	–	–	–	123[activator]	–	–
O=C(O)c1ccccc1C(=O)OCc1ccccc1	?	?	136[activator]	160[activator]	134[activator]	–
O=C(CN1CCN(CCOCCO)CC1)N1c2ccccc2Sc2ccc(Cl)cc21	–	–	–	120[activator]	–	–
Cc1c(Cl)c([N+](=O)[O-])nn1Cc1ccc(C(=O)N/N=C\c2ccccn2)o1	–	–	–	75.0	–	–
CCOc1ccc2nc(SCc3ccc(CC(=O)O)cc3)c(C#N)cc2c1	–	76	–	–	74	71
CC(=O)Nc1ccc(N2C(=O)c3ccc(C(=O)Nc4nnc(SCc5ccc(F)cc5)s4)cc3C2=O)cc1	–	–	73	–	–	–
C=C(C)c1cccc(C(C)(C)NC(=O)N2CCC(C(N)=O)CC2)c1	–	–	–	–	–	–
OCCC1CN(Cc2ccccc2OC2CCCC2)CCN1Cc1ccsc1 (stereo not given)	–	–	–	–	–	–
COC(=O)[C@@H](NC(=O)O[C@@H]1C(=O)c2ccc(OC)cc2O[C@H]1c1cccc(C(F)(F)F)c1)C(C)C	–	–	–	–	–	–
COc1ccc(S(=O)(=O)N2CCCCC2)cc1NC(=O)c1ccc([N+](=O)[O-])o1	–	–	–	74	–	–
O=C(Nc1cc(C(F)(F)F)ccc1-n1cnc2ccccc21)c1ccccc1	–	–	–	–	–	–
Cc1nonc1C(=O)N/N=C/c1ccc(O)cc1O	–	–	–	–	–	–
COc1ccc2cc(C)c3nnc(SCc4cccnc4)n3c2c1	–	–	–	–	–	79.0
O=C(O)CCN1CCc2ccccc2C1c1cccs1 (stereo not given)	–	–	–	–	–	–
Cc1c(NS(=O)(=O)c2ccc3c(c2)Cc2ccccc2-3)c(=O)n(-c2ccccc2)n1C	–	76	–	–	–	78
CCOc1ccc2c(c1)c(N=NC(=N)N)c(O)n2C	–	–	–	78.0	–	–
CN(/N=C/c1ccc(Br)o1)C1=NS(=O)(=O)c2ccccc21	–	–	–	77	–	–
Cc1ccc(-c2csc3nc4c5ccccc5c(NCCCN5CCOCC5)nn4c(=O)c23)cc1	–	–	60	60	59	57
CCOC(=O)Cc1csc(NC(=O)CSc2nc(-c3ccccc3)c(C#N)c(=O)[nH]2)n1	–	79.0	–	–	–	–
COc1ccc2[nH]c3nc(SCC(=O)Nc4ccc5c(c4)OCO5)nnc3c2c1	–	–	74	–	72	74
CCOc1ccccc1/C=N/NC(=O)CNC(=O)c1cccs1	–	–	–	–	–	–
O=C1CC(c2ccc(F)cc2)Sc2ccccc2N1 (stereo not given)	–	–	–	129[activator]	–	–
CC(C)Oc1ccc(/C=N/NC(=O)c2ccc(N(Cc3ccccc3)S(C)(=O)=O)cc2)cc1	–	–	–	74	74	–
COc1ccc(-c2csc(NC(=O)Cc3cccc4ccccc34)c2C(=O)O)cc1	–	–	78	70	75	76
COc1ccc(C2CC(c3ccccc3)=NN2c2ccc(S(N)(=O)=O)cc2)cc1 (stereo not given)	–	–	–	–	–	78
CCn1cc(C(=O)OCC(=O)c2cc(C)n(-c3ccc(OC(F)F)cc3)c2C)c(=O)c2ccc(C)nc21	–	78.0	–	74.0	76.0	79.0

Assay outcomes from PubChem BioAssay.
